The source made the active and inactive calls. The calls were made as follows: active = hit-call score of the fitted dose curve at least 0.9, where 1 is the maximum; inactive = score below 0.9.
Test: CCTE_Simmons_MITO_inhib_resp_rate: CCTE's HepG2 Seahorse XF Respirometric Screening Assay at Inhibited Respiratory State [full ETC block], Simmons Lab (AID 2284006)
Details: actives raise or lower the signal
Method: CCTE_Simmons_MITO is cell-based, respirometric assay using HepG2 cells and a Seahorse XF Analyzer to measure oxygen consumption rates over four temporal phases spanning a total of 72 minutes: pre-injection (pre-treatment), basal (following test compound injection), maximal (following FCCP uncoupler injection), and inhibited (following rotenone/antimycin A injection)CCTE_Simmons_MITO_inhib_resp_rate is one of 4 assay components calculated from the CCTE_Simmons_MITO assay. It is designed to make measurements of inhibited respiration using a form of respirometric reporter, as detected with […] signals by Seahorse XF96 technology. Data from the assay component CCTE_Simmons_MITO_inhib_resp_rate was analyzed at the endpoint, CCTE_Simmons_MITO_inhib_resp_rate_OCR, with bidirectional fitting relative to DMSO as the negative control and baseline of activity. Using a type of respirometric reporter, measures of inhibited respiration for gain or loss-of-signal activity can be used to understand cellular oxygen consumption as it relates to cellular respiration. To generalize the intended target to other relatable targets, this assay endpoint is annotated to the mitochondria intended target family, where the subfamily is respiration.
Test chemicals were administered as a titrated series of 7 concentrations from 125 nM up to 100 uM [final] prior to kinetic endpoint detection at 6 minute intervals [3 min mix followed by 3 minutes measure] for 72 minutes. Three biological replicates of technical singles were run for every chemical concentration tested. Dimethylsulfoxide [DMSO] was used as the vehicle control. The electron transport chain inhibitor fenpyroximate was used as the positive control for decreased basal respiration and was administered as a titrated series of 6 concentrations from 250 nM up to 2.75 uM [final] with technical triplicates for the top concentration only. The uncoupler 2,4-dintirophenol was used as the positive control for increased basal respiration and was administered as a titrated series of 6 concentrations from 938 nM up to 40 uM [final] with technical triplicates for the top concentration only. A Seahorse XF Analzyer is required to measure the response.
With `O=[N+]([O-])c1ccc(O)c([N+](=O)[O-])c1` the outcome was “inactive”.
With `CC(C)(C)CC(C)(C)c1ccc(O)cc1` the outcome was “inactive”.
In the case of `C=C(C)C(=O)[O][Sn]([CH2]CCC)([CH2]CCC)[CH2]CCC`, the outcome is reported as “inactive”.
In the case of `CCOP(=S)(OCC)Oc1nc(Cl)c(Cl)cc1Cl`, the outcome is reported as “inactive”.
For `O=C1C2(Cl)C3(Cl)C4(Cl)C(Cl)(Cl)C5(Cl)C3(Cl)C1(Cl)C5(Cl)C24Cl` (stereo not drawn), the outcome was “inactive”.
In the case of `CC(=O)[O][Hg][c]1ccccc1`, the outcome is reported as “inactive”.
For `CC(C)(c1ccccc1)c1ccc(O)c(C(C)(C)c2ccccc2)c1`, the outcome was “inactive”.
In the case of `C[C@]12CCC(=O)C[C@@H]1CC[C@@H]1[C@@H]2CC[C@]2(C)[C@@H](O)CC[C@@H]12`, the outcome is reported as “inactive”.
With `COc1cc(-c2ccc(N)c(OC)c2)ccc1N` the outcome was “inactive”.
In the case of `O=C(O)C(F)(F)C(F)(F)C(F)(F)C(F)(F)C(F)(F)C(F)(F)C(F)(F)C(F)(F)C(F)(F)C(F)(F)F`, the outcome is reported as “inactive”.
In the case of `O=C(Nc1ccc2[nH]ccc2c1)c1cc2cc(F)ccc2n1Cc1cccc(F)c1`, the outcome is reported as “inactive”.
With `CCCCCCCCc1ccc(O)cc1` the outcome was “inactive”.
For `CCC(C)(C)c1ccc(O)c(C(C)(C)CC)c1`, the outcome was “inactive”.

— PubChem BioAssay (EPA / NIEHS)
